Entries with a potency or affinity are not part of this list.
Assay: inhibitors of CD8+ T cell–vesicle binding, dose response, mouse 2C CD8+ T cells, flow cytometry (AID 485284);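 also: drosophila derived vesicles carrying Ld MHC with QL9 peptide plus B7-1 and ICAM-1; vesicle binding seen as anti-B7-1 PE fluorescence on CD8 gated cells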
Settings: 2C mouse CD8+ T cell-exosome binding; at 45 µM (top of the series)

| SMILES | binding remaining, % of control [%] |
| --- | --- |
| COc1ccc(N2C(=O)CC(Sc3ncn[nH]3)C2=O)c(OC)c1 (centres undefined) | 135 |
| COc1cccc(NC(=O)Nc2ccc3nc(C)c(C)nc3c2)c1 | 129 |
| NC(=O)NC(=O)COC(=O)CN1C(=O)C2CCCCC2C1=O (centres undefined) | 164 |
| Cc1cc(F)ccc1S(=O)(=O)N1CCCOC1CNC(=O)C(=O)NC1CCCC1 (centres undefined) | 67.8 |
| O=C1N=C(N2CCOCC2)S/C1=C\c1cccs1 | 99.5 |
| Cc1cccc(N(C(=O)c2snc(C(N)=O)c2N)C(C(=O)NCC2CCCO2)c2ccc(N(C)C)cc2)c1C (centres undefined) | 22.8 |
| Cc1ncc([N+](=O)[O-])n1Cc1cccc(F)c1 | 40.3 |
| CN(CC(=O)Nc1cc(S(=O)(=O)N2CCCC2)ccc1Cl)Cc1ccc2c(c1)OCO2 | 63 |
| COc1cc(F)c(C2=CC(=O)C[C@H](c3ccc(F)cc3)C2)cc1F | 108 |
| COc1ccc([C@H]2CC(=O)C=C(c3c(C)cc(C)cc3C)C2)cc1 | 56.3 |
| COc1ccc(OC)c(NC(=O)CCN2CCCCC2)c1 | 220 |
| O=C(Cc1ccc(S(=O)(=O)N2CCOCC2)s1)Nc1ccc(S(=O)(=O)N2CCCCC2)cc1 | 72.7 |
| CCOC(=O)N1CCN(Cc2nc(-c3ccc(C)cc3)no2)CC1 | 78.4 |
| COc1ccc(-c2cc(=O)c3cc(O)ccc3o2)cc1 | 110 |
| COc1ccc([C@H]2CC(=O)C=C(/C=C/c3ccccc3)C2)cc1 | 52.1 |
| CCCc1cc(=O)[nH]c(SCC(=O)N2c3ccccc3CC2C)n1 (centres undefined) | 126 |
| c1ccc(COc2ccc(OCCN3CCCCC3)cc2)cc1 | 112 |

| SMILES | binding remaining, % of control [%] |
| --- | --- |
| O=S(=O)(c1ccc(F)cc1)N1CCC(O)(c2ccc3c(c2)OCO3)CC1 | 108 |
| O=C(CCC(=O)N1CCOCC1)NCc1cccc(C(F)(F)F)c1 | 64.2 |
| Cc1ccc(C)c(-n2c3nc(=O)[nH]c(=O)c-3cc3cc([N+](=O)[O-])ccc32)c1 | 133 |
| Cc1ccc(S(=O)(=O)N2CCN(S(=O)(=O)N(C)C)CC2)c(C)c1 | 32.6 |
| COC(=O)c1ccc(OC(=O)CS(=O)c2ccccc2[N+](=O)[O-])cc1 (centres undefined) | 97.9 |
| CCCCN(C(=O)COC(=O)c1ccc(C=O)cc1)c1c(N)n(CCC)c(=O)[nH]c1=O | 50.1 |
| CCOC(=O)c1sc(NC(=O)C2CC(=O)N(c3ccccc3OC)C2)nc1C (centres undefined) | 141 |
| COc1ccc(Nc2ccccc2N)cc1 | 182 |
| O=C(Cc1ccc2c(c1)OCCO2)Nc1cccc(S(=O)(=O)N2CCOCC2)c1 | 135 |
| O=C(CC12CC3CC(CC(C3)C1)C2)N/N=C/c1ccc([N+](=O)[O-])o1 | 70.5 |
| COc1ccc(/C=C2\SC(N3CCc4ccccc4C3)=NC2=O)cc1OC | 18.6 |
| CCN(CC)C(=O)N1CCN(S(=O)(=O)c2ccc(C)cc2)CC1 | 112 |
| O=C(CN1C(=O)NC2(CCCCCC2)C1=O)N1CCN(c2ccccc2)CC1 | 158 |
| COc1ccc(N2CC(C(=O)N[C@@H](C)C(=O)NCc3ccccc3OC)CC2=O)cc1 (some centres undefined) | 24.3 |
| O=C1CCCc2sccc2N1 | 106 |
| Cc1ccc(S(=O)(=O)N2CCN(C(=O)CNC(=O)c3ccc(Cl)cc3)CC2)cc1 | 219 |
| Cc1ccc(S(=O)(=O)N2CCN(CCOc3c(Cl)cccc3Cl)CC2)cc1C | 100 |
